A selection: hits, their analogues and other compounds. The true share with any hit is near 3.5%.
mHTT CaM bind – mHTT-calmodulin interaction abrogation | AlphaScreen His-mHTT/GST-CaM binding, luminescence | P42858 | 190,000 tested, 3.6% active | inhibition, % at 15 µM;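 further: 0% = both proteins with DMSO and 100% = one protein alone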
Target sequence (P42858 whole entry, looked up, stated change not applied): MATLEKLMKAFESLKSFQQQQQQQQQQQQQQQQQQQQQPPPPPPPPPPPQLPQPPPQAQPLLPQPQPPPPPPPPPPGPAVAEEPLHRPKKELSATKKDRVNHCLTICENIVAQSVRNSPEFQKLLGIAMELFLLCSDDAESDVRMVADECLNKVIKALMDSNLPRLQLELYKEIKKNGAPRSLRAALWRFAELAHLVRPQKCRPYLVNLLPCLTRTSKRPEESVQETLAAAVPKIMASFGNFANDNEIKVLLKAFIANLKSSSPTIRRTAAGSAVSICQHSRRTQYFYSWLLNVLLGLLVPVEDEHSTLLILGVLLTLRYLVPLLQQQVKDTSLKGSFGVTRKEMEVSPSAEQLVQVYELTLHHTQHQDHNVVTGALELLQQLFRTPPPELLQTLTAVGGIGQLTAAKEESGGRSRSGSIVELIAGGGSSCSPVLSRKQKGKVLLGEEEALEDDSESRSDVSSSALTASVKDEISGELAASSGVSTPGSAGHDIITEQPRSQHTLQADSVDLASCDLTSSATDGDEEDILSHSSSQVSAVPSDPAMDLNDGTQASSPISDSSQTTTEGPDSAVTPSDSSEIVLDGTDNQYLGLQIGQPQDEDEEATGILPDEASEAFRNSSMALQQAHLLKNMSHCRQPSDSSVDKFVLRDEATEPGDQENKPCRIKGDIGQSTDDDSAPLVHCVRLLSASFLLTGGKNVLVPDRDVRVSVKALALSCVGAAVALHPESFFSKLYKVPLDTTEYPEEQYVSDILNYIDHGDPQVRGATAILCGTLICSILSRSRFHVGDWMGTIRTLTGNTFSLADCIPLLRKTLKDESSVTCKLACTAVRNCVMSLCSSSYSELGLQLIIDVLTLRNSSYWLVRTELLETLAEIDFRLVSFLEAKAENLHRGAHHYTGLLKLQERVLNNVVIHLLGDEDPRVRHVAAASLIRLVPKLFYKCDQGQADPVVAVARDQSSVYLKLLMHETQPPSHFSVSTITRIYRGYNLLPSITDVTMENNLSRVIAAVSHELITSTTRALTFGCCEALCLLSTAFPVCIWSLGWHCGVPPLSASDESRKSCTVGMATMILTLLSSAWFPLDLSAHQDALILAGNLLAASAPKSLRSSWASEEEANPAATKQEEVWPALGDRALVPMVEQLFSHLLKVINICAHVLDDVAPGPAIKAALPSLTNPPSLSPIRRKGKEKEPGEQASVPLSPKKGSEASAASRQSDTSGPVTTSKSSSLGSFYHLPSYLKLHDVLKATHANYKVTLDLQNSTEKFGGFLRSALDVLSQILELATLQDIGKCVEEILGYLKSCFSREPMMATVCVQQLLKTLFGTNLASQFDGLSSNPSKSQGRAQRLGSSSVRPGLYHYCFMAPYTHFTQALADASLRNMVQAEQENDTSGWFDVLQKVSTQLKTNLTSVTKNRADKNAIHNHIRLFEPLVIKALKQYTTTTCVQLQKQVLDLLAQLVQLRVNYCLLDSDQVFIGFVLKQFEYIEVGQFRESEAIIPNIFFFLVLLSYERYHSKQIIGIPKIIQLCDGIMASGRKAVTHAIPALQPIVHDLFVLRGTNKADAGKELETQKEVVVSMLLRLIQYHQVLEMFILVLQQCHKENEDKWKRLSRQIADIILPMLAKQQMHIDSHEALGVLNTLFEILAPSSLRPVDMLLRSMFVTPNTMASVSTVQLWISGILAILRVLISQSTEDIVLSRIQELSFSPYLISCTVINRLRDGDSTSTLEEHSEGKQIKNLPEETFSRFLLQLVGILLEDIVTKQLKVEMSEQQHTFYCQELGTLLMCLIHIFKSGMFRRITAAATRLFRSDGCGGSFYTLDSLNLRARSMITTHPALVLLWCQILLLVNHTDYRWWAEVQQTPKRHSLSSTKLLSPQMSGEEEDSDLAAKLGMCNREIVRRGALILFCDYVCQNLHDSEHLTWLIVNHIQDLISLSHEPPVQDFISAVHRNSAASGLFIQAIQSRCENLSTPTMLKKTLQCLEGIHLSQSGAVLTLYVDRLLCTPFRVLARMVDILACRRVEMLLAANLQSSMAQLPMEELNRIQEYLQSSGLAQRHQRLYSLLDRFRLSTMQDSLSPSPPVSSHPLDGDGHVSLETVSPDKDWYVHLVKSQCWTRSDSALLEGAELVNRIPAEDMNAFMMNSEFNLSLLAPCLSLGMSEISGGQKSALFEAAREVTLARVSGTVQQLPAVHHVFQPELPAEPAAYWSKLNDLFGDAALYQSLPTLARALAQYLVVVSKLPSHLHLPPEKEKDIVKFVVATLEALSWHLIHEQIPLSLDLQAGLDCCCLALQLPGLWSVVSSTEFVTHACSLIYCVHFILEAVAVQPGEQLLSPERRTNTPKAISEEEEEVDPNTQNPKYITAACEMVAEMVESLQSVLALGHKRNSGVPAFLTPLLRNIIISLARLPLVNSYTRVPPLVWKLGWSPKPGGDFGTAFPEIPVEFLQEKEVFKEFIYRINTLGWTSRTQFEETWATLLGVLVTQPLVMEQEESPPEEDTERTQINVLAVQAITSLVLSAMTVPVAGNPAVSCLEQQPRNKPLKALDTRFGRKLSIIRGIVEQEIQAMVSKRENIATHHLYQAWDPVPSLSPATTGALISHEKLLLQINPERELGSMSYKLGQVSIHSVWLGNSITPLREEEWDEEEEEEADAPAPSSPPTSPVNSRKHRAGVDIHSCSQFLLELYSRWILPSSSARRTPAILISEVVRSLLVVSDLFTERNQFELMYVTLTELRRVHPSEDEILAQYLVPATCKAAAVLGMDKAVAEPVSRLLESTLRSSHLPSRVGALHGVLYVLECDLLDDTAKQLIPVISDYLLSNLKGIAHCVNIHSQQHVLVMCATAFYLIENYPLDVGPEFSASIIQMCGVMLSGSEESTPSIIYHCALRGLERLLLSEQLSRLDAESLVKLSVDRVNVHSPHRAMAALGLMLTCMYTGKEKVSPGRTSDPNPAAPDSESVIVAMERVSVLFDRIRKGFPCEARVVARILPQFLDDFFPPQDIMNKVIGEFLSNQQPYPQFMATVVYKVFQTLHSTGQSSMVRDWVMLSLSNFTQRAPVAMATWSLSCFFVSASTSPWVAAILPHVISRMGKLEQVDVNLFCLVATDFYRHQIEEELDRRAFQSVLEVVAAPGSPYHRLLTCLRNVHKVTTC
Pf apPOL inh – Pf-apPOL DNA polymerase inhibition; 210,000 tested, 0.25% active; inhibition, % at 10 µM; Recombinant Pf-apPOL, molecular beacon fluorescence, 1.5 h
* hit, by the source's call; . = no result given. No stated cut-off is given here; in the data, active means inhibition above about 50%; inactive means the rest.

SMILES | mHTT CaM bind | Pf apPOL inh
COc1ccc(C2CC(O)(c3ccccc3)Oc3cc(OC)cc(OC)c32)cc1 (stereo unspecified) | 92.4* | -2.9
COc1cn2c(cc1=O)C(=O)N(CCNC(=O)CC1CCCC1)CC2 | -7.5 | -0.5
O=C(CCCN1C(=O)C(=Cc2ccccc2)SC1=S)NC12CC3CC(CC(C3)C1)C2 | 2.5 | -14.2
Cc1ccccc1NC(=O)C(C(=O)Nc1ccccc1C)c1ccccc1 | . | -5.0
Cc1cc(O)c(C(C)C)cc1NC(=O)c1ccc(Cl)cc1 | 3.6 | -10.7
OCC(O)Cn1c2ccc(Br)cc2c2cc(Br)cc(Br)c21 (stereo unspecified) | 98.0* | 2.6
O=C(c1cc2sccc2n1Cc1ccccc1F)N1CCOCC1 | 5.6 | -3.6
CC(=O)Nc1nc2ccc(S(C)(=O)=O)cc2s1 | -4.0 | 0.5
CCNC(=O)C1=CCN(C(=O)c2ccc(C)cc2C)CC1 | 3.0 | 1.0
COc1cc(OC)c2c(-c3ccccc3)cc(=O)oc2c1C(CC(=O)N1CCOCC1)c1ccc2c(c1)OCO2 (stereo unspecified) | 34.2 | -4.2
COc1ccc(C(=O)N=C2C=C(C)C(=O)C(C)=C2)cc1 | 0.0 | 3.6
COc1ccc(NS(C)(=O)=O)cc1OC | -3.0 | -1.6
O=C1NC2(Nc3ccccc31)C(=O)N(Cc1ccccc1F)c1ccccc12 (stereo unspecified) | 7.0 | 0.5
Fc1ccc(-c2csc(Nc3ccc(Oc4ccccc4)cc3)n2)cc1 | 47.5 | -2.4
CC1=C(C#N)C(=O)N(CCO)C(=O)/C1=C\c1ccc(-c2cc(Cl)ccc2Cl)o1 | 37.0 | -3.0
NS(=O)(=O)c1ccc(CNC(=O)Cc2csc(NC(=O)c3cccs3)n2)cc1 | -0.2 | -7.0
COc1ccc(C2=NC3(CCCCC3)NC(c3ccccc3O)C2)cc1 (stereo unspecified) | 59.0* | -4.3
CC(=O)Nc1ccc(S(=O)(=O)NCCCNc2ccc([N+](=O)[O-])cc2Cl)cc1 | 11.2 | -6.5
COc1cc(/C=C(\C#N)c2nn(-c3ccccc3)c(N)c2C#N)cc(OC)c1OC | 49.4 | -8.5
CCC(C(=O)O)N1C(=O)C(=CC=Cc2ccco2)SC1=S (stereo unspecified) | 41.3 | 93.5*
O=C(Nc1ccc2nn(-c3ccccc3)nc2c1)c1ccc(Cl)c([N+](=O)[O-])c1 | 6.0 | 6.1
CCC(=O)Nc1ccc(C)cc1-c1nc2cc(Cl)ccc2o1 | -5.3 | -5.2
C=CCn1c(=O)c2c(ncn2Cc2ccccc2C)n(-c2ccccc2C)c1=O | 3.6 | -1.7
COc1ccc2c(Cl)c(C(=O)NCc3ccccc3)sc2c1Cl | 1.1 | -0.8
COc1ccccc1C(NC(C)=O)c1cc(Cl)c2cccnc2c1O (stereo unspecified) | 71.0* | 6.6
SMILES | mHTT CaM bind | Pf apPOL inh
Cc1ccc(C(=O)N2CCN(C)CC2)c(Cl)c1 | -5.7 | -4.2
CN(C)/C=C1\N=C(c2ccccc2)c2cc(Cl)ccc2N(C)C1=O | 51.0* | 3.4
O=C(Cc1csc(NC(=O)c2cnccn2)n1)NCCc1c[nH]c2ccccc12 | 53.3* | -24.4
CCOc1ccc(NC(=O)N2CCCC(C)(C(=O)NCc3ccccc3C)C2)cc1 (stereo unspecified) | 6.3 | -4.0
Cc1ccc(C)c(Cc2c(C)nc3c(C(=O)NC4CCCCC4)cnn3c2C)c1 | -1.0 | 1.1
COc1ccc(CN([C@H](CO)CC(C)C)S(=O)(=O)N(Cc2ccccc2)[C@H](CO)CC(C)C)cc1 | 97.8* | -1.2
CCC(=O)N1CCCC1c1nc2cc(-c3cccc(F)c3)ccc2o1 (stereo unspecified) | 41.1 | -3.6
CC1CCCC(C)N1CC(O)COc1ccc(C23CC4CC(CC(C4)C2)C3)cc1 (stereo unspecified) | 100.3* | -0.4
COCCNC(=O)c1ccnc(N2CCNC(c3ccccc3)C2)c1 (stereo unspecified) | 2.3 | -2.3
Cc1cccc(S(=O)(=O)N2CCN(c3nc4ccncc4n(CC(C)C)c3=O)CC2)c1 | 14.1 | -3.6
N#Cc1c(C(F)(F)F)cc(-c2ccccc2)nc1SCC(N)=O | -1.0 | 65.3*
OC/C=C/C=C/c1ccc(F)cc1 | 72.0* | 3.4
Cc1nnc(NC(=O)CN2CC(c3nc(Cc4ccccc4)no3)C2)s1 | -2.8 | -5.0
CCOc1ccc2nc(C(=O)N3CCCC3)sc2c1 | -2.0 | 5.7
COCCn1cc2c3c(cccc31)CN(C(=O)CCCc1ccccc1)CC2 | 90.7* | -3.6
Cc1cc(C)n(-c2nnc(C)c(=O)[nH]2)n1 | 89.6* | -2.3
O=C1OC(c2ccc(Cl)cc2)=C/C1=C\c1ccco1 | 20.0 | -4.3
COCCNC(=O)c1ccccc1N(Cc1ccccc1)S(=O)(=O)c1ccccc1 | 8.8 | 7.1
O=C(Cn1ccc2c(=O)[nH]ccc21)Nc1ccc(Cl)cc1 | 14.8 | 46.4
COc1ccc(CCNC(=O)c2ccc3[nH]c4c(c3c2)CN(C(C)=O)CC4)cc1OC | 46.4 | -7.6

Screening data deposited in PubChem by University of Kansas High Throughput Screening Laboratory.
